HepG2 viability = qHTS for Inhibitors of TGF-b: Cytotox Counterscreen | HepG2 CAGA-GFP viability, ATP luminescence, 18 h | Potency, µM (doses to about 46.1 µM), hits mostly cytotoxic | hit rate 0.76% among 410,000 | AID 588856, 2011
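CellTiter-Glo luminescence gave cytotoxicity after 18 hours at 37 degrees C. The cells were HepG2 CAGA-GFP in 1% FBS DMEM, stimulated with 500 pg/mL TGF-beta after compound addition. %Activity was normalised to no-cell wells (complete cell-killing) and DMSO (no toxicity), and curves were fitted and classified.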
TDP1 cell noCPT = qHTS for Inhibitors of human tyrosyl-DNA phosphodiesterase 1 (TDP1): qHTS in cells in absence of CPT; DT40 Tdp1-/- hTDP1 cells, no CPT, ATP luminescence, 48 h; Potency, µM (series often up to 46.2 µM), usual class: inhibitors; hit rate 15% among 420,000; AID 686978, 2013; also: nearly all actives have a fitted effect of over 55% in size
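No-CPT arm: Tdp1-/-;hTDP1 DT40 cells (400/well) plus compounds, incubated ≥48 hr at 37 °C. Readout CellTiter-Glo luminescence.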
TGFb inhibitor = qHTS for Inhibitors of TGF-b; hit rate 1.2% among 410,000; HepG2 CAGA-GFP TGF-b/SMAD3 reporter, GFP fluorescence, 18 h; TGF-beta stimulated, 500 pg/mL final; Potency, µM (top dose mostly 46.1 µM), hits mostly inhibitors; also: nearly all actives have a fitted effect of over 65% in size
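Smad-responsive CAGA-GFP expression was quantified in HEPG2 cells exposed to compounds and 500 pg/mL final TGF-beta for 18 h at 37 degrees C; unstimulated wells defined full inhibition.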
S2 tox = Viability Counterscreen for Primary qHTS for Inhibitors of ATXN expression. hit rate 0.49% among 400,000. Potency, µM (series often up to 56.7 µM), actives largely listed as cytotoxic. S2 cells (HEK-293 line with an ATXN2-luciferase reporter) viability, CellTiter-Fluor protease fluorescence, 24 h; also: nearly all actives have a fitted effect of over 40% in size
ATXN2 expr inh = Primary qHTS for Inhibitors of ATXN expression. HEK-293 ATXN2-luciferase reporter, luminescence, 24 h. Potency, µM (top dose mostly 57 µM), actives largely listed as inhibitors. hit rate 0.72% among 360,000. AID 1745845, 2022; also: nearly all actives have a fitted effect of over 55% in size
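ATXN2-luciferase reporter cells (luciferase flanked by upstream and downstream ATXN2 gene portions) were treated 24 h at 37 °C with compounds at up to 57 uM. SteadyGlo luminescence gave expression; GF-AFC fluorescence gave viability.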
TDP1 cell CPT = qHTS for Inhibitors of human tyrosyl-DNA phosphodiesterase 1 (TDP1): qHTS in cells in presence of CPT. chicken DT40 Tdp1-/-;hTDP1 cells + 20 nM CPT, ATP luminescence, 48 h. Potency, µM (series often up to 46.2 µM), actives largely listed as inhibitors. hit rate 12% among 420,000; also: nearly all actives have a fitted effect of over 55% in size
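Cell growth measured by CellTiter-Glo luminescence after a minimum 48 h, 37 C compound exposure with 20 nM CPT in Tdp1-knockout DT40 cells stably expressing hTDP1, seeded 400/well; qHTS titration format.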
A number is an active result; 0 = inactive; ? = inconclusive; - = no result given; [ ] = remark or other dose. Shown are actives, neighbours in structure and some others; about 17% of the full set was active somewhere. Calls follow the shape of the dose curve; as a rule, active = well fitted curve in the direction sought with a large enough effect; inconclusive = small, poorly fitted or top-dose-only effect, or another doubt; inactive = no such curve, though single readings can be large; an effect the other way counts as inactive or inconclusive.

SMILES	HepG2 viability	TDP1 cell noCPT	TGFb inhibitor	S2 tox	ATXN2 expr inh	TDP1 cell CPT
Cc1ccc(Cn2cc3c(n2)-c2c(oc(C(=O)Nc4ccc(F)cc4F)c2C)CC3)cc1	0	?	0	-	-	?
COCc1cc(C)nc2sc(C(=O)NN)c(-n3cccc3)c12	0	0	?	0	0	0
Cn1c(SCC(=O)c2ccccc2)ncc(C(=O)Nc2ccccc2)c1=O	0	21µM	0	0	0	?
Cc1ccc(C(=O)Nc2sc3c(c2C(=O)O)CCCC3)o1	0	?	0	?	0	?
COc1ccc(CNC(=O)c2cccc(-n3cnc4cccnc43)c2C)cc1	0	0	0	-	-	0
COc1cccc(/C=N/NC(=O)c2cc3c(OC)c(OC)ccc3[nH]2)c1OC	0	2.59µM	0	?	-	2.31µM
COc1cc(CN2CCCCCC2)cc(OC)c1OC	0	0	0	0	0	0
COc1ccc2c(c1)OC(C)CN(CCNC(=O)c1cccc(N3CCNC3=O)c1)C2 (centres undefined)	-	0	-	0	-	0[9.04 µM]
CCN(CC)S(=O)(=O)c1ccc2c(c1)c(=O)c(C(=O)N1CCN(c3ccccc3)CC1)cn2C	0	0	0	0	0	0
O=C(NCc1ccc2c(c1)OCO2)C1CC(=O)N(c2ccc(Cl)cc2)C1 (centres undefined)	0	0	0	0	0	0
CC(C)(C)Cc1c(-c2ccc(Cl)cc2)nc2ccc(Br)cn12	0	?	?	?	0	?
O=C(c1cc(-c2ccco2)nc2ccccc12)N1CCN(c2ccc(F)cc2)CC1	0	13µM	?	0	0	20.6µM
CCc1ccc(NC(=S)N(CCN2CCOCC2)Cc2ccccc2F)cc1	0	0	0	0	-	0
N=C(N)Cc1ccccc1Sc1ccccc1	0	8.2µM	0	0	0	9.2µM
Cc1ccnc(NS(=O)(=O)c2ccc(NC(=O)CCc3ccccc3)cc2)n1	0	0	0	0	0	0
CCOc1ccccc1NC(=O)C1CCC(CNS(=O)(=O)c2ccc3c(c2)CCCC(=O)N3)CC1 (centres undefined)	0	23.1µM	?	?	0	?
Cc1noc(C)c1CSc1nc2sc3c(c2c(=O)n1C)CCCC3	0	?	0	?	0	12µM
CN(C)c1ccc(CNC(=O)C2COc3ccccc3C2)cc1 (centres undefined)	0	0	0	0	0	0
NC(Cc1cc(I)c(Oc2cc(I)c(O)c(I)c2)c(I)c1)C(=O)O (centres undefined)	-	0	-	-	-	0
CN(C)c1nc(=NCc2ccco2)ss1	0	0.0366µM	0.316µM	0.1µM	-	0.146µM
COC(=O)NNC(=S)NCc1ccc(C)cc1	0	0	0	0	0	0
CCC1(c2ccc(F)cc2)NC(=O)N(CC(=O)N(CCC#N)c2ccccc2)C1=O (centres undefined)	0	0	0	0	0	0
NC(Cc1ccc(C(F)(F)F)cc1)c1csc(NC(=O)Nc2ccccc2Cl)n1 (centres undefined)	0	21µM	?	?	?	?
CCOC(=O)[C@]12CCCC=C1N(Cc1cccc3ccccc13)C(=O)[C@H](CC(=O)NCCCOC)C2	-	?	-	0	0	?
CC1(Cc2ccc(Cl)cc2)C(=O)Nc2c(Cl)ccc(Cl)c21 (centres undefined)	0	?	0	0	0	26µM
CCCCOc1ccc(C(=O)Nc2ccncc2)cc1	0	2.6µM	0	0	0	5.2µM
